VP16 counter – VP16 counterscreen qHTS for inhibitors of ROR gamma transcriptional activity; Potency, µM (highest dose often 53.6 µM), actives largely listed as inhibitors; Drosophila S2 Gal4-VP16 UAS-luciferase, luminescence, 20 h; 310,000 compounds, 3.5% hits; AID 2546, 2010;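 also: Gal4-VP16 expression switched on by copper sulfate through the metallothionein promoter; nearly all actives have a fitted effect of over 50% in size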
TDP1 cell noCPT – qHTS for Inhibitors of human tyrosyl-DNA phosphodiesterase 1 (TDP1): qHTS in cells in absence of CPT; DT40 Tdp1-/- hTDP1 cells, no CPT, ATP luminescence, 48 h; Potency, µM (series often up to 46.2 µM), actives largely listed as inhibitors; 420,000 compounds, 15% hits; also: nearly all actives have a fitted effect of over 55% in size
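Readout: luminescence from CellTiter-Glo after 30 min in the dark at RT. Cells: DT40 Tdp1-/- with stable hTDP1, 400/well. Exposure: compounds alone, ≥48 hr, 37 °C.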
ELG1 repair inh – qHTS screen for small molecules that inhibit ELG1-dependent DNA repair in human embryonic kidney (HEK293T) cells expressing luciferase-tagged ELG1; HEK293T ELG1-luciferase reporter, luminescence, 16 h; DNA damage induced by 5-fluorouridine; Potency, µM (top dose mostly 46.1 µM), usual class: inhibitors; 330,000 compounds, 2.3% hits; AID 504467, 2011; also: nearly all actives have a fitted effect of over 55% in size
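Reporter activity after DNA damage by 5-fluorouridine is monitored. Compound-treated cells incubate 16 hr at 37 °C, then ONE-Glo is added for 30 min before luminescence reading.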
12-LOX inh – Primary qHTS assay for inhibitors of human arachidonate 12S-lipoxygenase (ALOX12): Round 2 | Polyunsaturated fatty acid lipoxygenase ALOX12 (Homo sapiens), P18054 | purified 12hLO, xylenol orange hydroperoxide absorbance | Potency, µM (titrated, usually from 108 µM), hits mostly inhibitors | 580,000 compounds, 1.1% hits
Target sequence (P18054 whole entry, looked up): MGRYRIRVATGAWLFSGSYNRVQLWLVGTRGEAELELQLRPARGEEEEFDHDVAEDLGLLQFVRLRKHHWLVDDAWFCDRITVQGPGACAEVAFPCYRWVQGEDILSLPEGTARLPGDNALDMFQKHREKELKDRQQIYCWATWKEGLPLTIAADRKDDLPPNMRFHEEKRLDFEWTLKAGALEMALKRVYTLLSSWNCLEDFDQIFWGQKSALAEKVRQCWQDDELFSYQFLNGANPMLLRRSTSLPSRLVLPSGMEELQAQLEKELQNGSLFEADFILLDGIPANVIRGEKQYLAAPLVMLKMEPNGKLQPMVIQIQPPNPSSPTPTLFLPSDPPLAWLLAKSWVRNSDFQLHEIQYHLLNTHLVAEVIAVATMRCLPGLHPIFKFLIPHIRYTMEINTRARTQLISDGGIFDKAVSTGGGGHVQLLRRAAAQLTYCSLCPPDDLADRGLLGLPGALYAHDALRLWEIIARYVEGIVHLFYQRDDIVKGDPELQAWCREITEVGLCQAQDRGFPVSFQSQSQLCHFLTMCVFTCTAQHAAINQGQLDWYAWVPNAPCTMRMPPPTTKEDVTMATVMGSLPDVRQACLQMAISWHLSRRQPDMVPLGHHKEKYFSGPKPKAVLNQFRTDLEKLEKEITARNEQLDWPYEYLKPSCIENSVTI
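Purified human 12hLO (150 nM final) in 25 mM Hepes, 0.01% Triton X-100, pH 7.0 was preincubated 15 min at room temperature with compound. Then 40 uM arachidonic acid was added, 30 min. Hydroperoxide was read by Fe-XO absorbance ratio 573/405 nm.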
RORgamma inh – qHTS for inhibitors of ROR gamma transcriptional activity; Nuclear receptor ROR-gamma (Mus musculus), P51450; Drosophila S2 Gal4-RORgamma UAS-luciferase reporter, 20 h; Potency, µM (top dose mostly 53.6 µM), actives largely listed as inhibitors; 310,000 compounds, 5.4% hits; AID 2551, 2010; also: nearly all actives have a fitted effect of over 60% in size
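Stably transfected Drosophila Schneider cells are the test system, with ROR gamma fused to Gal4 and luciferase under UAS control; luminescence is read after 20 hr of 700 uM copper sulfate induction at ambient temperature.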
DT40 TDP1 CPT – qHTS for Inhibitors of human tyrosyl-DNA phosphodiesterase 1 (TDP1): qHTS in cells in presence of CPT | AID 686979, 2013 | 420,000 compounds, 12% hits | chicken DT40 Tdp1-/-;hTDP1 cells + 20 nM CPT, ATP luminescence, 48 h | Potency, µM (highest dose often 46.2 µM), most hits filed as inhibitors; also: nearly all actives have a fitted effect of over 55% in size
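Chicken DT40 Tdp1-/- cells stably complemented with human TDP1 were seeded at 400 cells/well in medium containing 20 nM camptothecin, exposed to pin-transferred compounds, and grown at 37 °C for at least 48 hr. Viability was read as ATP luminescence.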
Numbers stand for hits; . = inactive; ? = inconclusive; / = not tested or not shown; ! = not confirmed by another sample; [ ] = dose if it differs, or a comment. The list is not random: actives were taken first. Their share in the collection is about 15%. Calls follow the shape of the dose curve; as a rule, active = well fitted curve in the direction sought with a large enough effect; inconclusive = small, poorly fitted or top-dose-only effect, or another doubt; inactive = no such curve, though single readings can be large; an effect the other way counts as inactive or inconclusive.

SMILES	VP16 counter	TDP1 cell noCPT	ELG1 repair inh	12-LOX inh	RORgamma inh	DT40 TDP1 CPT
CSc1nnc([C@@H](N)Cc2ccccc2)o1	.	.	.	.	.	.
CCOc1ccccc1N=C1SCCCN1C	.	.	.	7.1µM	.	.
COc1ccccc1CN1CCN(C(=O)COc2cccc(C)c2)CC1	.	21µM!	.	?	.	?
CCc1cnc(N2CCC3(CC2)C(=O)Nc2cc(Oc4ccccc4)c(OC)cc23)nc1	/	/	/	.	/	/
O=C1C(Cl)=C(Cl)C(=O)C(Cl)=C1Cl	?	2.9µM	/	/	4.5µM	4.6µM
CS(=O)(=O)N1C[C@H]2CCN(Cc3ccc[nH]3)C[C@H]21	/	/	/	.	/	/
COc1ccc(-c2cn(C[C@H]3CC4CCN3C[C@@H]4C(=O)NC3CCCCC3)nn2)cc1 (stereo partly specified)	/	/	/	.	/	/
Cc1ccc([C@H]2N[C@]3(CCCN(Cc4ccc(C(F)(F)F)cc4)C3=O)[C@H]3C(=O)N(Cc4ccccc4)C(=O)[C@@H]23)cc1	/	?	/	?	/	23.1µM
CCN(CC)C(=O)c1ccc(NC(=O)COc2ccc([N+](=O)[O-])cc2Cl)cc1	.	20.6µM	.	.	.	?
COc1cc2c(cc1CCc1ccccc1)N([S+](=O)([O-])c1cn(C)cn1)CC21CCN(C(C)=O)CC1	/	/	/	.	/	/
CC(NC(C)(C)C)C(=O)c1cccc(Cl)c1 (stereo unspecified)	.	16µM!	.	.	.	.
CCCCCn1c(=O)c(C(=O)NCc2ccncc2)c(O)c2ccccc21	4.5µM	?	.	.	3.5µM	?
COc1ccc(-c2ccc3c(c2)CN(CC(C)C)Cc2cnnn2-3)cc1	/	?	/	.	/	16µM
COc1ccc(C)cc1NC(=O)c1c(C)nn(Cc2ccccc2)c1Cl	.	?	14.6µM	.	?	.
COc1nc2ccccc2nc1N1CC1	/	1.6µM	/	?	/	0.92µM
O=C(Cc1c[nH]c2ccccc12)NNCc1ccc(N(CCCl)CCCl)cc1	/	0.92µM	/	.	/	0.52µM
Cc1ccc(-n2c(/C=C/c3cccs3)nc3ccccc3c2=O)cc1C	/	?	/	.	/	?
Cc1ccc(C(=O)Nc2ccccc2)cc1S(=O)(=O)N1CCCC1	/	/	/	.	/	/
O=C1N(Cc2ccccn2)C[C@H]2CN(Cc3cccnc3)CCN12	/	/	/	.	/	/
CC(C)(C)CN1CCC2(CN[S+](=O)([O-])c3cccnc3O2)C1 (stereo unspecified)	/	/	/	.[6.33 µM]	/	/
COc1ccc(-n2nnnc2C(c2ccccc2)N2CCC(n3c(=O)[nH]c4ccccc43)CC2)cc1 (stereo unspecified)	/	14.6µM	/	?	/	16.4µM
CCC(CC)c1cc([C@H]2CN3CC[C@H]2C[C@@H]3CNC(=O)c2cccs2)nc(-c2ccncc2)n1	/	/	/	.	/	/
COc1ccc(-n2nnnc2C(c2cccs2)N2CCC(n3c(=O)[nH]c4ccccc43)CC2)cc1 (stereo unspecified)	/	13µM	/	.	/	11.6µM
CCOC(=O)Cc1ccccc1	/	/	/	.	/	/
CCCCc1ccc(NC(=O)c2ccc3c(c2)CCN3S(=O)(=O)CC)cc1	/	3.7µM	/	.	/	7.3µM
SMILES	VP16 counter	TDP1 cell noCPT	ELG1 repair inh	12-LOX inh	RORgamma inh	DT40 TDP1 CPT
COc1ccc(CCNc2nc3ccc(Cl)cc3n3cnnc23)cc1OC	/	16µM	/	.	/	18µM
CC(Cc1ccccc1Sc1ccccc1O)N(C)C (stereo unspecified)	.	12µM	.	.	.	?
C=CCN(C)C(=O)[C@H]1CN2CCC1C[C@@H]2Cn1cc(CNC)nn1 (stereo partly specified)	/	/	/	.	/	/
CCOC(=O)C(SP(=S)(OC)OC)c1ccccc1 (stereo unspecified)	?	/	/	/	12.6µM	/
O=c1[nH]c(=S)[nH]c(O)c1N=Nc1ccc(-c2ccccc2)cc1[N+](=O)[O-]	18µM	/	.	/	?	/
C=CCn1c(O)c(C(CC)=NCCc2ccccc2)c(=O)[nH]c1=O	.	?	?	.	.	?
CC(=O)O[C@@H]1/C=C/[C@](C)(O)C[C@@H](C)C/C=C/[C@H]2[C@@H]3O[C@]3(C)[C@@H](C)[C@H]3[C@H](Cc4ccccc4)NC(=O)[C@@]312	/	0.46µM	/	/	/	0.52µM
Cc1oc(-c2cccs2)nc1CC(=O)N1CCN(CC(=O)N2CCCCC2)CC1	/	/	/	.	/	/
C=CCn1c(O)c(C(C)=NCc2cc(OC)cc(OC)c2)c(=O)[nH]c1=O	.	1.6µM	?	.	.	4.1µM
CCCCn1c(=O)c(C(=O)Nc2ccccc2F)c(O)c2ccccc21	?	?	.	.	?	.
CCOC(=O)[C@]12Cc3cc(Cl)ccc3[C@H]1N(C)C(=O)c1ccccc12	/	?	/	.	/	?
O=C1c2ccccc2NC2(c3ccccc3)c3ccccc3-n3nncc3CN12 (stereo unspecified)	/	/	/	.	/	/
Nc1cccc(-c2cn(C[C@H]3CC4CCN3C[C@@H]4C(=O)NCc3ccccc3)nn2)c1 (stereo partly specified)	/	/	/	.	/	/
COc1ccc(C[C@@H]2c3cc(O)c(OC)cc3CCN2C)cc1O	.	.	.	.	.	.
COc1ccc(NC(=O)N2[C@H]3CC[C@@H]2c2cnc(C)nc2C3)cc1OC	/	/	/	.	/	/
COc1cc2c(cc1OC1CCCC1)NC(=O)C21CCN(Cc2ccccc2)CC1	/	/	/	.	/	/
COc1ccccc1C(=O)N1CCC2(CC1)c1nccn1-c1ccccc1CN2CC(C)C	/	/	/	.	/	/
Cc1cccc(-n2c(/C=C/c3ccco3)nc3ccccc3c2=O)c1	/	/	/	25.1µM	/	/
COCC(=O)NC[C@H]1C[C@@H]2CCN1C[C@@H]2CN1CCCC1	/	/	/	.	/	/
CCOCCCNC(=O)CCl	/	/	/	.	/	/
N=C1c2ccccc2CN1c1cccc([N+](=O)[O-])c1	.	.	.	.	.	.
CN(C)CC(=O)Nc1ccc2n(c1=O)C[C@H]1C[C@@H]2CN(C(=O)c2cccnc2)C1	/	/	/	.	/	/
CCOC(=O)c1cccc(NC2c3ccccc3C(=O)N2Cc2ccco2)c1 (stereo unspecified)	12.6µM	6.51µM	?	.	?	11.6µM
CCc1ccc(N2CC(C(=O)OCC(=O)Nc3ccc(C#N)c(Cl)c3)CC2=O)cc1 (stereo unspecified)	/	/	/	.	/	/

Screening results: PubChem, National Center for Advancing Translational Sciences (NCATS)
